Shown are actives, neighbours in structure and some others; about 1.5% of the full set was active somewhere.
a7 integrin act = qHTS for Activators of Integrin-Mediated Alleviation for Muscular Dystrophy; alpha7betagal myoblasts, beta-gal FDG fluorescence, 48 h; Potency, µM (doses to about 38.3 µM), for the others: at the highest dose activation, usual class: activators; hit rate 0.064% among 350,000;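 note: potency is the fitted concentration of half-maximal effect; 100% = response of the positive control SU9516; nearly all actives have a fitted effect of over 60% in size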
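Alpha7betagal+/- myoblasts (passage 13) were plated 16-24 hr, then exposed to compounds (1:260 dilution of DMSO stock) for 48 hours at 37C. After MPER lysis, β-galactosidase reporter activity was read as FDG fluorescence (ex 480/em 540) after 30 minutes.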
ALOX12 inh = Primary qHTS assay for inhibitors of human arachidonate 12S-lipoxygenase (ALOX12): Round 2. purified 12hLO, xylenol orange hydroperoxide absorbance. Polyunsaturated fatty acid lipoxygenase ALOX12 (Homo sapiens), P18054. hit rate 1.1% among 580,000. Potency, µM (doses to about 108 µM), without a hit: at the top dose activity change, negative = inhibition, hits mostly inhibitors; note: potency is the fitted concentration of half-maximal effect; % is set by controls: 0 for no effect and ±100 for the full control effect
Target sequence (P18054 whole entry, looked up): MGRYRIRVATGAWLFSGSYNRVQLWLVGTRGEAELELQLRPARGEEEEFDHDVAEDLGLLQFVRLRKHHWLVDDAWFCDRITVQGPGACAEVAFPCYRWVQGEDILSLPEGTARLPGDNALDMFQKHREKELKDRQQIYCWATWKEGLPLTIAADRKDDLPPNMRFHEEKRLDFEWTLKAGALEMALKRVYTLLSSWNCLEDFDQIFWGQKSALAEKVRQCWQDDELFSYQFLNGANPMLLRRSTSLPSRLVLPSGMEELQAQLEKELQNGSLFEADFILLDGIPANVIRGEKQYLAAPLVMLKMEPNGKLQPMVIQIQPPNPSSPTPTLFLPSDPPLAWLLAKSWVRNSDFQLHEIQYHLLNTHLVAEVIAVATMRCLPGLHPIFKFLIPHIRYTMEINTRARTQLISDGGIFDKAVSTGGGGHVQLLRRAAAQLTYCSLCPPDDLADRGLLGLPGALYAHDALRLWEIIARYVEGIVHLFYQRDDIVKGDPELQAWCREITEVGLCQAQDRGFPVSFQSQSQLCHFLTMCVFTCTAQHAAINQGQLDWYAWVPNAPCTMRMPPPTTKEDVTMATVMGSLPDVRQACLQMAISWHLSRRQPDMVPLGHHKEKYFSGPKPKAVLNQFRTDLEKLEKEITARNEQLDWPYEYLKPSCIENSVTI
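Purified human 12hLO at 150 nM in 25 mM Hepes, 0.01% Triton X-100, pH 7.0, preincubated 15 min at room temperature with compound. Reaction started with 40 uM arachidonic acid, 30 min at room temperature. Hydroperoxide measured by Fe-xylenol orange, 573/405 nm absorbance ratio.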
IL-2 act = qHTS of IL-2 Activators; IL-2 activation reporter assay, cell-based qHTS; stimulated with anti-CD3/CD4/CD28 beads; in transgenic mouse T cells; hit rate 0.065% among 360,000; activation, % (series mostly up to about 46 µM); AID 652025, 2013; in the data active = activation above about 50%; inconclusive = mostly about 30% to 49%; note: 0% is about no effect
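Readout: EGFP and DsRed signals by fluorescent plate cytometry. Unstimulated transgenic mouse T cells received compound 60 min before antibody-bead stimulation, then incubated 18 h at 37 degrees C.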
Nrf2 ARE act = qHTS of Nrf2 Activators | AREc32 ARE-luciferase reporter (MCF7-derived line), luminescence, 24 h | Potency, µM (doses to about 46.1 µM), for inactives: top-dose activation, most hits filed as activators | hit rate 0.31% among 410,000 | AID 624171, 2012; note: potency is the fitted concentration of half-maximal effect; % of control where 0% means no effect; nearly all actives have a fitted effect of over 65% in size
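Quantitative high-throughput format: AREc32 reporter cells, 1000 per well, received compound by pin transfer and were incubated 24 hr at 37 deg C, 5% CO2, before Steady-Glo luminescence detection.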
uPA generation = qHTS for Inhibitors of Cell Surface uPA Generation; Potency, µM (titrated, usually from 38.3 µM), for the others: at the highest dose activity change, negative = inhibition, most hits filed as inhibitors; AID 540303, 2011; hit rate 0.31% among 330,000; cell surface uPA generation assay, qHTS; active = well fitted inhibition curve with a large enough effect; inconclusive = small, poorly fitted or top-dose-only effect; inactive = no such curve, though single readings can be large or run the other way; tested in mouse RAW 264.7 cells; note: potency is the fitted concentration of half-maximal effect; % is set by controls: 0 for no effect and ±100 for the full control effect; nearly all actives have a fitted effect of over 55% in size
The depositor's hits bear a star; ? = inconclusive; . = no result shown; [ ] = another dose, or the depositor's remark. Unless noted, calls come from the whole dose curve; as a rule, active = well fitted curve in the direction sought with a large enough effect; inconclusive = small, poorly fitted or top-dose-only effect, or another doubt; inactive = no such curve, though single readings can be large; an effect the other way counts as inactive or inconclusive.

SMILES	a7 integrin act	ALOX12 inh	IL-2 act	Nrf2 ARE act	uPA generation
CCN(CC)C(=O)c1cc(-c2ccccc2Cl)nc2ccccc12	.	-3.7%	.	.	.
CN1C(=O)c2ccccc2CC12CN(C(=O)c1ccc(Cl)cc1)C2	.	-1.3%[6.33 µM]	.	.	.
COCCOC(=O)C(C#N)c1nc2ccccc2nc1N1CCN(Cc2ccccc2)CC1 (configuration not stated)	-8.5%	.	1.3	0.0%	-4.3%
COc1ccc(-c2cc(N3CCCN(C(=O)c4ccc(C)c(C)c4)CC3)n[nH]2)cc1	.	-6.0%	.	.	.
Oc1ccc(F)c2cccnc12	3.7%	-29.2%	-0.7	?	2.1%
C/C(=N\NC(=S)NCc1ccccc1)c1cccs1	-11.4%	39.8µM*	0.8	14.5%	1.8%
NC(=O)c1ccc(S(=O)(=O)N2CCN(C(=O)c3cc4c(s3)CCCCC4)CC2)cc1	.	-11.3%	.	.	.
Cc1cc([N+](=O)[O-])nn1Cc1ccc(C(=O)N/N=C/c2ccc(O)cc2O)cc1	-22.3%	-18.3%	1.0	-0.7%	7.08µM*
CCOCCCNc1nc(-c2ccc3[nH]c(=O)[nH]c3c2)cs1	.	-6.1%	.	.	.
Cc1ccc(-c2ccc(/C=C/C(=O)c3ccccc3)o2)cc1	-5.6%	3.55µM*	-0.2	4.3%	-0.1%
O=c1[nH]c2cc(-c3nc(-c4cccnn4)no3)ccc2n1C1CCC(O)CC1 (configuration not stated)	.	82.6%	.	.	.
COc1ccc(C(=O)Nc2ccc3[nH]ncc3c2)cc1	33.5%	0.0%	1.7	-0.5%	3.16µM*
O=C(Nc1ccc(Cn2cncn2)cc1)c1csc(NC2CC2)n1	.	2.1%	.	.	.
Cc1ccc(-c2nc(CC(=O)NCc3ccccc3F)cs2)o1	.	11.2µM*	.	.	.
CCOc1ccc(NC(=O)C#Cc2ccccc2)cc1	.	15.9%	.	.	.
O=C(Oc1c(Cl)cc(Cl)c2cccnc12)c1ccco1	-17.9%	7.08µM*	-0.5	11.2%	-11.9%
O=C(/C=C/c1ccc(-c2ccccc2)o1)c1ccccc1	-14.1%	?	-3.6	11.5%	-7.6%
OC1(CN2CCN(c3nccs3)CC2)CNCCOC1 (configuration not stated)	.	10µM*	.	.	.
COc1ccc(C(=O)O/N=C(\N)c2ccccc2)c(OC)c1	-49.9%	16.9%	0.5	5.5%	3.98µM*
S=C1SCN(Cc2ccccc2)CN1Cc1ccco1	15.1%	35.5µM*	-0.2	7.5%	.
O=C(CCCSc1ccccc1)Nc1nc(-c2ccco2)c(-c2ccco2)s1	0.0%	15.8µM*	-0.8	12.7%	-0.3%
Cn1c(=O)c2c([nH]c(=S)n2CCCc2ccccc2)n(C)c1=O	17.1%	1.26µM*	-3.1	-0.8%	6.4%
COc1ccccc1NC(=O)c1c(C)nc2ccccc2c1C(=O)O	15.7%	14.1µM*	-1.7	-0.3%	2.4%
C[C@@]12C(=O)Nc3cc(F)ccc3C(=O)N1[C@H]1c3cc(Br)ccc3OC[C@@H]1[C@@H]2c1ccccc1	-20.7%	-11.0%	-0.6	3.9%	?
C/C(=N/NC(=O)c1cccs1)c1ccco1	8.9%	22.5%	-0.6	12.6µM*	-4.6%
SMILES	a7 integrin act	ALOX12 inh	IL-2 act	Nrf2 ARE act	uPA generation
Cc1nnc(SCc2ccc(Cl)c(Cl)c2)s1	-13.3%	-7.7%	-4.0	3.0%	7.7%
COc1ccc(C(CC(=O)c2ccc3c(c2)OCO3)C(=O)O)cc1OC (configuration not stated)	-12.2%	-12.8%	-3.0	3.0%	.
Cc1cc(=O)[nH]c(SCC(=O)c2ccc(O)c(O)c2)n1	-19.5%	4.47µM*	-0.2	2.3%	2.0%
COCCN1C(=O)CO[C@H]2CN(c3ncccn3)C[C@H]21	.	50.1µM*	.	.	.
CCN(CC)S(=O)(=O)c1ccc(Oc2ccc3c(C)cc(=O)oc3c2)c([N+](=O)[O-])c1	.	56.9%	.	.	.
O=C1Nc2ccccc2SC(c2ccccc2)C1O (configuration not stated)	12.3%	12.6µM*	-0.3	0.7%	-4.0%
C=CCN1c2ccccc2[C@]23C[C@@H](C(=O)OC)N(C(=O)c4cccs4)C2=NC(C(=O)OC)=C(C(=O)OC)[C@H]13	-4.3%	-2.4%	0.3	-0.8%	6.31µM*
COc1cc(NC(=O)c2ncn(-c3ccccc3)n2)cc(OC)c1	.	-16.2%	.	8.9%	.
Cc1ccc(NCCC(=O)c2cc3ccccc3o2)cc1Br	.	35.5µM*	.	.	.
N#C/C(=C/c1cccc(O)c1)C(=O)NCc1ccc(Cl)cc1	-32.2%	-16.9%	-2.9	22.5%	0.7%
O=C(Nc1ccc2[nH]ncc2c1)c1ccc(F)cc1	3.6%	25.1%	-2.9	-0.3%	-11.7%
COC(=O)C1CCN(Cc2cc(=O)oc3ccc(Cl)cc23)CC1	.	15.8µM*	.	.	.
Cc1ccc(C2=NC3(CCN(C(=O)c4ccccc4Cl)CC3)ON2)cc1	.	6.9%	.	.	.
O=C(Nc1ccc(N2CCN(CCOc3ccc(Cl)cc3)CC2)c(C(=O)O)c1)c1ccc(F)cc1	.	44.7µM*	.	-0.2%	.
CN(Cc1ccccc1)S(=O)(=O)c1ccc(NC(=S)NC(=O)C2CCCCC2)cc1	29.2%	17.8µM*	-2.7	-0.1%	-14.7%
CCN(CC)c1ccc(/C=N/N2C(=O)c3ccccc3C2=O)cc1	21.8%	4.1%	1.3	0.7%	4.9%
CC1(C)CC(N2CCN(Cc3ccccc3)CC2)=CC(=[N+]2CCCCC2)C1	-71.6%	-10.7%	-6.2	-0.6%	-5.9%
N/C(=N\OC(=O)COc1ccc(Br)cc1Cl)c1ccncc1	7.5%	-4.1%	0.6	0.3%	0.0%
Cc1cc(Cl)ccc1-c1nc(NCc2ccccc2)nc2ccsc12	.	39.8µM*	-0.2	8.2%	.
COC(=O)c1sc2ncccc2c1OCc1cccc(Cl)c1	20.8%	0.0%	8.0	2.7%	-6.2%
CCc1nc2c(=O)n(CC(=O)N3CCN(C4CCCCC4)CC3)nc(C)c2s1	.	45.8%	.	.	.
Cc1cnc(C(=O)N2CCOCC(CO)C2)cn1 (configuration not stated)	.	50.1µM*	.	.	.
O=C(Nc1ccc([N+](=O)[O-])cc1)C(Cc1ccccc1)N1C(=O)c2cccc3cccc(c23)C1=O (configuration not stated)	-54.9%	-25.6%	159.6*	3.4%[9.22 µM]	1.5%
CCOc1ccc(C(=O)NC(=S)Nc2ccc(N3CCC(C)CC3)cc2)cc1[N+](=O)[O-]	-15.2%	4.9%	0.2	0.1%	4.2%
CCSc1oc(-c2ccc(F)cc2)nc1S(=O)(=O)c1ccc(F)cc1	.	-7.8%	.	.	.
SMILES	a7 integrin act	ALOX12 inh	IL-2 act	Nrf2 ARE act	uPA generation
Cc1ccc2c(=O)c(-c3nc(-c4cccc(F)c4)no3)cn(CC(=O)NCc3ccco3)c2n1	.	10µM*	.	.	.
Cc1ccc(-c2cc(-c3ccccc3)c(C#N)c(N)n2)o1	-19.7%	0.794µM*	-1.7	21.5%	-8.1%
CC(=O)N1C(=O)/C(=C2\SC(=S)N(NS(=O)(=O)c3ccc(C)cc3)C2=O)c2ccccc21	?	44.7µM*	-1.0	0.1%	3.5%
O=C(NC1CCCN(c2cc(-c3ccc(F)cc3)[nH]n2)C1)c1cccs1 (configuration not stated)	.	59.3%	.	.	.
CC1=C(c2ccccc2)S(=O)(=O)N=C1Nc1ccc(C)c(Cl)c1	.	70.5%	.	.	.
COc1ccc(-c2noc([C@@H]3CCCN3C(=O)c3ccc(C)c(C)c3)n2)cc1	.	-11.2%	.	.	.
